# Measured values taken from PubChem BioAssay (Tox21).
# Results filed as inconclusive are left out. A call without a number means that no potency is given here. Calls of active or inactive are those of the source. Unless noted, the call rests on the fitted dose curve; in most records, active means well fitted curve in the direction sought with a large enough effect in the repeat runs; inconclusive means weak or mixed curves; inactive means no such curve, though single readings can be large; an effect the other way counts as inactive or inconclusive.
# Legend:
# [1] = qHTS assay for small molecules that induce genotoxicity in human embryonic kidney cells expressing luciferase-tagged ATAD5 (AID 651632); further: nearly all actives have a fitted effect of over 15% in size
# How it was run: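 Luminescent reporter readout, HEK293T ATAD5-luc line: 16 hr drug exposure (37C, 5% CO2) followed by Amplite, 30 min RT.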
# [2] = qHTS assay for small molecule agonists of the p53 signaling pathway - cell viability (AID 651633; calls by dose curve;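 further: p53RE-bla HCT reporter cells with a stable beta-lactamase p53 reporter; series mostly up to about 83 µM; nearly all actives have a fitted effect of over 30% in size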)
# How it was run: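 p53RE-bla cells, seeded at 4,000 per well and rested 5 h at 37 C/5% CO2, received compounds in DMSO for 16 h at 37 C. CellTiter-Glo was then added, and luminescence was read after 30 min at room temperature to gauge cytotoxicity.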
# [3] = qHTS assay for small molecules that induce genotoxicity in human embryonic kidney cells expressing luciferase-tagged ATAD5 - cell viability (AID 651634; calls by dose curve; further: nearly all actives have a fitted effect of over 25% in size)
# How it was run: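 Viability read: CellTiter-Fluor fluorescence, 30 min at 37C. Cells: HEK293T, luciferase-tagged ATAD5. Exposure: 15.5 hr, 37C, 5% CO2, compound or DMSO vehicle.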
# [4] = qHTS assay for small molecule disruptors of the mitochondrial membrane potential - cell viability (AID 720634; calls by dose curve;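 further: human HepG2 liver cancer cells; series mostly up to about 83 µM; nearly all actives have a fitted effect of over 20% in size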)
# How it was run: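 HepG2, 1 hr compound, 37 C. ATP luminescence via CellTiter-Glo, 30 min RT, same well as m-MPI.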
# [5] = qHTS assay for small molecule disruptors of the mitochondrial membrane potential (AID 720635)
# How it was run: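 HepG2 cells (2,000/well) attached overnight at 37C, then took compound for 1 hr at 37C, 5% CO2. Mito-MPS dye was added for 30 min; fluorescence was read at 490/535 nm (monomers) and 540/590 nm (aggregates).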
# [6] = qHTS assay to test for compound auto fluorescence at 590 nm (red) in HepG2 cells (AID 720674)
# How it was run: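 Compound auto-fluorescence is scored relative to Rose Bengal sodium, measured at 540/590 nm in live HepG2 cultures after 1 hr compound contact (37 C, 5% CO2).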
# [7] = qHTS assay to test for compound auto fluorescence at 535 nm (green) in HepG2 cells (AID 720675)
# [8] = qHTS assay to test for compound auto fluorescence at 460 nm (blue) in HEK293 cells (AID 720678)
# How it was run: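 After cell attachment (4-5 hr, 37C), compounds were pinned onto HEK293 monolayers in 10% dialyzed FBS medium. The blue channel (405/460 nm) was read following overnight culture. Equivalency was calculated against triamterene.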
# [9] = qHTS assay to test for compound auto fluorescence at 590 nm (red) in HEK293 cells (AID 720679)
# How it was run: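 Plates of HEK293 cells (10% dialyzed FBS) are treated with 23 nL compound or DMSO vehicle after a 4-5 hr attachment period, incubated overnight at 37C, and read for red fluorescence at 540/590nm.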
# [10] = qHTS assay to test for compound auto fluorescence at 535 nm (green) in HEK293 cells (AID 720680)
# [11] = qHTS assay to test for compound auto fluorescence at 590 nm (red) in HEK293 cell free culture (AID 720683)
# How it was run: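 Tox21 10K library compounds were pinned into cell-free DMEM with 10% FBS and fluorescence was read at excitation 540 nm. Activity is expressed as Rose Bengal sodium equivalency.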
# [12] = qHTS assay to test for compound auto fluorescence at 590 nm (red) in HepG2 cell free culture (AID 720684)
# How it was run: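 Red fluorescence (540 nm excitation, 590 nm emission) was measured after compound transfer into cell-free MEM supplemented with 10% FBS. Values are equivalencies against Rose Bengal sodium.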
# [13] = qHTS assay to test for compound auto fluorescence at 460 nm (blue) in HepG2 cell free culture (AID 720685)
# How it was run: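 Compound (23 nL) or DMSO pinned into cell-free MEM with 10% FBS; blue fluorescence read at 405/460 nm excitation/emission, expressed as auto-fluorescence equivalency to triamterene.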
# [14] = qHTS assay to test for compound auto fluorescence at 535 nm (green) in HepG2 cell free culture (AID 720686)
# [15] = qHTS assay to test for compound auto fluorescence at 460 nm (blue) in HepG2 cells (AID 720687)
# How it was run: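 Cells (2,000/well in MEM with 10% FBS) attached overnight at 37 C, then were exposed to compound or DMSO for 1 hr at 37 C, 5% CO2. Fluorescence read at Ex/Em 405/460 nm, expressed as triamterene-equivalent signal.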
# [16] = target: Glucocorticoid receptor (Homo sapiens) (UniProt P04150); experiment: qHTS assay to identify small molecule agonists of the glucocorticoid receptor (GR) signaling pathway (AID 720691; active means well fitted activation curve with a large enough effect in the signal ratio in the repeat runs, not every such curve was filed as active; the % refers to the signal ratio)
# How it was run: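 qHTS in GR-bla HeLa cells: 4 h settling at 37 C/5% CO2, 18 h compound incubation at 37 C, 2 h LiveBLAzer B/G FRET substrate at room temperature, fluorescence intensity measured.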
# [17] = target: Glucocorticoid receptor (Homo sapiens) (UniProt P04150); experiment: qHTS assay to identify small molecule antagonists of the glucocorticoid receptor (GR) signaling pathway (AID 720692; active means well fitted inhibition curve with a large enough effect in the signal ratio in the repeat runs, not every such curve was filed as active; the % refers to the signal ratio)
# How it was run: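 Inhibition of glucocorticoid signalling is measured in HeLa cells with a GRE-controlled beta-lactamase reporter; cells are co-treated with compound and 5 nM dexamethasone (final) for 18 h before FRET substrate readout.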
# [18] = qHTS assay to identify small molecule antagonists of the glucocorticoid receptor (GR) signaling pathway - cell viability counter screen (AID 720693); further: nearly all actives have a fitted effect of over 55% in size
# [19] = qHTS assay for identifying genotoxic compounds that show differential cytotoxicity against isogenic chicken DT40 cell lines with known DNA damage response pathways - wild type cell line (AID 743012); further: potency means the concentration at half of the fitted maximal effect; nearly all actives have a fitted effect of over 60% in size
# How it was run: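 First, wild type DT40 cells were plated at 300 per well and equilibrated about 0.5 h at 37 C/5% CO2. Next, compounds in DMSO were added and exposure lasted 40 h. Finally, CellTiter-Glo was added for 30 min at room temperature and luminescence recorded.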
# [20] = qHTS assay to identify small molecule antagonists of the androgen receptor (AR) signaling pathway - cell viability counter screen (AID 743033; further: nearly all actives have a fitted effect of over 45% in size)
# [21] = qHTS assay to identify small molecule antagonists of the androgen receptor (AR) signaling pathway using the MDA cell line - cell viability counter screen (AID 743041; further: nearly all actives have a fitted effect of over 45% in size)
# How it was run: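 MDA-kb2 AR-luc human breast carcinoma cells (MMTV-luciferase, AR/GR responsive) were treated with compounds plus R1881 agonist for 16 h at 37 °C. Viability was read as CellTiter-Fluor fluorescence in the same wells as the reporter assay.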
# [22] = qHTS assay to identify small molecule antagonists of the thyroid receptor (TR) signaling pathway - cell viability counter screen (AID 743064); further: nearly all actives have a fitted effect of over 50% in size
# How it was run: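 Fluorescence from CellTiter-Fluor, added after 23.5 h exposure at 37 °C, reported viability of GH3.TRE-Luc cells co-treated with compound and 1 nM T3. Measured in the same wells as the luciferase TR readout.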
# [23] = test system: thyroid hormone receptor (rat, GH3 cells); experiment: qHTS assay to identify small molecule agonists of the thyroid receptor (TR) signaling pathway (AID 743066; calls by dose curve)
# [24] = target: Estrogen receptor (Homo sapiens) (UniProt P03372); experiment: qHTS assay to identify small molecule antagonists of the estrogen receptor alpha (ER-alpha) signaling pathway (AID 743069; active means well fitted curve in the direction sought with a large enough effect in the signal ratio in the repeat runs, not every such curve was filed as active; the % refers to the signal ratio)
# How it was run: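 HEK293 cells stably carrying an ER-alpha-UAS-bla beta-lactamase reporter were pre-cultured overnight in 2% charcoal-stripped FBS medium. Test compounds in DMSO were added together with 17beta-estradiol for 18 hr at 37C. Read-out was fluorescence after 2 hr with LiveBLAzer B/G FRET substrate at room temperature.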
# [25] = target: Estrogen receptor (Homo sapiens) (UniProt P03372); experiment: qHTS assay to identify small molecule agonists of the estrogen receptor alpha (ER-alpha) signaling pathway (AID 743075; calls by dose curve)
# [26] = target: Estrogen receptor (Homo sapiens) (UniProt P03372); experiment: qHTS assay to identify small molecule agonists of the estrogen receptor alpha (ER-alpha) signaling pathway using the BG1 cell line (AID 743079); further: nearly all actives have a fitted effect of over 20% in size
# [27] = qHTS assay to identify small molecule antagonists of the estrogen receptor alpha (ER-alpha) signaling pathway using the BG1 cell line (AID 743080; calls by dose curve;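 further: BG1 cells stimulated with 17beta-estradiol alongside compound; series mostly up to about 70 µM; nearly all actives have a fitted effect of over 25% in size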)
# How it was run: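 Seeding, 24 h rest, compound transfer from DMSO, 17beta-estradiol addition, 21.5 h incubation, CellTiter-Fluor (30 min, 37 C), then ONE-Glo (30 min, room temperature): this sequence was run on BG1-Luc-4E2 reporter cells.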
# Aromatase (Homo sapiens) = Aromatase (Homo sapiens) (UniProt P11511); experiment: qHTS assay to identify aromatase inhibitors (AID 743083); further: series mostly up to about 70 µM; nearly all actives have a fitted effect of over 55% in size
# [28] = qHTS assay to identify aromatase inhibitors - cell viability counter screen (AID 743084);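 further: cells stimulated with testosterone during compound exposure; nearly all actives have a fitted effect of over 55% in size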
# [29] = target: Aryl hydrocarbon receptor (Homo sapiens) (UniProt P35869); experiment: qHTS assay to identify small molecule that activate the aryl hydrocarbon receptor (AhR) signaling pathway (AID 743085);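 further: HG2L7.5c1 human HepG2 liver cells with stably integrated DRE-driven firefly reporter; series mostly up to about 70 µM; nearly all actives have a fitted effect of over 15% in size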
# How it was run: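 Cell line HG2L7.5c1 (human hepatoma, 20× DRE-luc). Plated, 5 h 37C, compound/DMSO added, 24 h 37C. CellTiter-Fluor 30 min 37C → fluorescence; then ONE-Glo 30 min RT → luminescence.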
# [30] = qHTS assay to identify small molecule that activate the aryl hydrocarbon receptor (AhR) signaling pathway - cell viability counter screen (AID 743086);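 further: HepG2 liver cells carrying the AhR DRE luciferase reporter; series mostly up to about 70 µM; nearly all actives have a fitted effect of over 45% in size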
# How it was run: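 HepG2-AhR-luc (HG2L7.5c1) cells, 4000/well, were preincubated 5 h at 37C, exposed to compound in qHTS format for 24 hr at 37C, then given CellTiter-Fluor for 30 min; viability was read as fluorescence in the reporter wells.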
# [31] = qHTS assay to identify small molecule antagonists of the thyroid receptor (TR) signaling pathway (AID 743065); further: series mostly up to about 70 µM; nearly all actives have a fitted effect of over 55% in size
# How it was run: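 GH3.TRE-Luc rat pituitary cells carrying two TR response elements driving luciferase were plated for 4 h, given compound plus 1 nM T3 (final), and incubated 23.5 h at 37 C. ONE-Glo luminescence measured reporter inhibition; CellTiter-Fluor fluorescence tracked cytotoxicity.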
# [32] = qHTS assay to identify small molecule antagonists of the estrogen receptor alpha (ER-alpha) signaling pathway using the BG1 cell line - cell viability counter screen (AID 743081);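 further: compound given together with 17beta-estradiol as the ER stimulus; series mostly up to about 70 µM; nearly all actives have a fitted effect of over 45% in size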
# [33] = target: Peroxisome proliferator-activated receptor gamma (Homo sapiens) (UniProt P37231); experiment: qHTS assay to identify small molecule agonists of the peroxisome proliferator-activated receptor gamma (PPARg) signaling pathway (AID 743094; active means well fitted activation curve with a large enough effect in the signal ratio in the repeat runs, not every such curve was filed as active; the % refers to the signal ratio)
# How it was run: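 Compounds dissolved in DMSO were added to PPARg UAS-bla HEK293H cells for 17 h at 37C, and reporter expression was quantified by fluorescence intensity after 1 h with LiveBLAzer B/G FRET substrate.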
# Chain of Glucocorticoid receptor (Homo sapiens) (P04150 whole entry, looked up): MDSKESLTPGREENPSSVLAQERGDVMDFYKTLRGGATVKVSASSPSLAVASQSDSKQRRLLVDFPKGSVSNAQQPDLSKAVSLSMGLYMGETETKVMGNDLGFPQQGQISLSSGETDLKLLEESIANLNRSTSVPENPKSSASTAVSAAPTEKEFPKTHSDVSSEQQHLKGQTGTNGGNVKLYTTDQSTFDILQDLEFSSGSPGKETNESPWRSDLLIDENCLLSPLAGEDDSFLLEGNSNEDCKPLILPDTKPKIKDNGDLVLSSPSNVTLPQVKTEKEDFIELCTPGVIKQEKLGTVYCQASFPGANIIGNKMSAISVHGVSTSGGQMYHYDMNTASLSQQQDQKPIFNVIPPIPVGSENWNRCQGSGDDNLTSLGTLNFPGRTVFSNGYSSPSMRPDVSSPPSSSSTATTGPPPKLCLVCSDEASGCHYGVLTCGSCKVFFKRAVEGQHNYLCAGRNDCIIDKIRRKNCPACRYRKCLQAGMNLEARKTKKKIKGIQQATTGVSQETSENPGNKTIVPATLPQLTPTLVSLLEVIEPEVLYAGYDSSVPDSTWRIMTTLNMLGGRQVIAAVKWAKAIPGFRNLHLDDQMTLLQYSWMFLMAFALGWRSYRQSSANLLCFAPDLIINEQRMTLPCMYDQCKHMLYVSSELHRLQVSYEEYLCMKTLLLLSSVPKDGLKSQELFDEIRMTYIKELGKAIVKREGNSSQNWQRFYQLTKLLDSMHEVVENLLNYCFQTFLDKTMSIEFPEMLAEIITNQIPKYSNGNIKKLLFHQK
# Chain of Estrogen receptor (Homo sapiens) (P03372 whole entry, looked up): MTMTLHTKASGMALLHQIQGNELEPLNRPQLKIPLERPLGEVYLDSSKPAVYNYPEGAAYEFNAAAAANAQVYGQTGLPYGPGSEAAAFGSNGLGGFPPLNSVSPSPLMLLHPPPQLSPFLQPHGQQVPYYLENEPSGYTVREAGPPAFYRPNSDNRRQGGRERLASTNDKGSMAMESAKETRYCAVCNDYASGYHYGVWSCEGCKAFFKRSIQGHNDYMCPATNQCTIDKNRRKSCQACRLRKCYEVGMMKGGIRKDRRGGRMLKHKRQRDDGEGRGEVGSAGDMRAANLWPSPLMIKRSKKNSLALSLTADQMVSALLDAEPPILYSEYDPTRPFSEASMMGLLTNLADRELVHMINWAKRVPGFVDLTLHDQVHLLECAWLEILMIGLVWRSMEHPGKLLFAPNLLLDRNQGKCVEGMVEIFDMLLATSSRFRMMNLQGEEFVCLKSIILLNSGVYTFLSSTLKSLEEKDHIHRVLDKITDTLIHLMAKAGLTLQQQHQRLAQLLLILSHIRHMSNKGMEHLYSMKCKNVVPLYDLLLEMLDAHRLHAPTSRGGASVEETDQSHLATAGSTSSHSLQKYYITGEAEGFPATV
# Chain of Aromatase (Homo sapiens) (P11511 whole entry, looked up): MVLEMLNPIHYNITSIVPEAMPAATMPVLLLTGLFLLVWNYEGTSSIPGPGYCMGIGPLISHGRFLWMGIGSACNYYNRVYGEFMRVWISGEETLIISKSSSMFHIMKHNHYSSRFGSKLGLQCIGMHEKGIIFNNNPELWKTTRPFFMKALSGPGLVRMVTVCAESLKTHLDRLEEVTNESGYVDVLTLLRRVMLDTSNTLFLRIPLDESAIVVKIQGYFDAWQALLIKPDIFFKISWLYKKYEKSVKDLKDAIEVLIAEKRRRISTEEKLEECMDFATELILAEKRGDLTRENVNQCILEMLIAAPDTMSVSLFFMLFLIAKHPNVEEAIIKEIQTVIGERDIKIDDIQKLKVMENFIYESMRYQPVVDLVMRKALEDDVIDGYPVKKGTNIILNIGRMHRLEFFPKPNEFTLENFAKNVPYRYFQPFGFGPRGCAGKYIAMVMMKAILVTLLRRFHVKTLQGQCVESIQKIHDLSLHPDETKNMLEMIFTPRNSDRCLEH
# Chain of Aryl hydrocarbon receptor (Homo sapiens) (P35869 whole entry, looked up): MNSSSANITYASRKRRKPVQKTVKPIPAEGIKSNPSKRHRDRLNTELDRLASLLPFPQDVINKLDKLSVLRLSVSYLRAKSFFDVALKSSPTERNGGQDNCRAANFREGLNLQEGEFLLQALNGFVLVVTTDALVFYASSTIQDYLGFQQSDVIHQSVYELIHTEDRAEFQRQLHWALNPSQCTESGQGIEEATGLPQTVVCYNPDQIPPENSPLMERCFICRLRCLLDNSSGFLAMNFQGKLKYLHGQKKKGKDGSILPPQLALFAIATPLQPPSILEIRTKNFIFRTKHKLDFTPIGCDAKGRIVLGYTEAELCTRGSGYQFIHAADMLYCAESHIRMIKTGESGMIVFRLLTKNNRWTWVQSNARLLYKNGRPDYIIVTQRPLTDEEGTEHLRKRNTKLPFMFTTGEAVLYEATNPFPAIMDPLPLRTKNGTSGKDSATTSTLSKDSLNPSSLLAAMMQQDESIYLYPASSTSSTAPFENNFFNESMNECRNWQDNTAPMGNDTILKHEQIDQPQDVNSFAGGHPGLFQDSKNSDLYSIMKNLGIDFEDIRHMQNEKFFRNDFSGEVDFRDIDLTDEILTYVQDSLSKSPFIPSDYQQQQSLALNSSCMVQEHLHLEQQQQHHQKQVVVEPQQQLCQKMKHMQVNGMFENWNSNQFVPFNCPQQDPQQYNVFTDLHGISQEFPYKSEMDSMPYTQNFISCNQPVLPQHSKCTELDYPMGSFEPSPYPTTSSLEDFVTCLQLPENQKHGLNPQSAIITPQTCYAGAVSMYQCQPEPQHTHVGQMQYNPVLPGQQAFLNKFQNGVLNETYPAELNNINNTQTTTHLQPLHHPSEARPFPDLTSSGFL
# Chain of Peroxisome proliferator-activated receptor gamma (Homo sapiens) (P37231 whole entry, looked up): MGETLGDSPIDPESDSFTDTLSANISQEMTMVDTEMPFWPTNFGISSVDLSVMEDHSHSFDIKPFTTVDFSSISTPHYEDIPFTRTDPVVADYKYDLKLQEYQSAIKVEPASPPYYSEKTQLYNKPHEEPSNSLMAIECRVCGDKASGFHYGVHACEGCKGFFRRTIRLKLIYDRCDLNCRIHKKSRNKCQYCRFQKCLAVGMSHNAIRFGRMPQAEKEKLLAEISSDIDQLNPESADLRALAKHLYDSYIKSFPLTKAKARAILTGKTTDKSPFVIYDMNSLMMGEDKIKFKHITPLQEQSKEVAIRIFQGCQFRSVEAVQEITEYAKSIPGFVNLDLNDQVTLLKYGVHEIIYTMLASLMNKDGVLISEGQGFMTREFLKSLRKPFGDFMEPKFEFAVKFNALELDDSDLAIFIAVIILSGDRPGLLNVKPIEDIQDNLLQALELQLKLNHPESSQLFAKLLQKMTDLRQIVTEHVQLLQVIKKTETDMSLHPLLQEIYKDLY
smiles,measurement,setting,value
Cc1ccc2c(c1)[C@]13CCCC[C@@H]1[C@H](C2)N(C)CC3,outcome,[1],inactive
same,Potency,[2],inactive
same,Potency,[3],inactive
same,outcome,[4],inactive
same,Potency,[5],inactive
same,outcome,[6],inactive
same,outcome,[7],inactive
same,outcome,[8],inactive
same,outcome,[9],inactive
same,outcome,[10],inactive
same,outcome,[11],inactive
same,outcome,[12],inactive
same,outcome,[13],inactive
same,outcome,[14],inactive
same,outcome,[15],inactive
same,outcome,[16],inactive
same,Potency,[17],inactive
same,Potency,[18],inactive
same,Potency,[19],26.6 µM (active)
same,Potency,[20],inactive
same,outcome,[21],inactive
same,Potency,[22],inactive
same,outcome,[23],inactive
same,outcome,[24],inactive
same,Potency,[25],inactive
same,Potency,[26],inactive
same,outcome,[27],inactive
same,Potency,Aromatase (Homo sapiens),inactive
same,outcome,[28],inactive
same,outcome,[29],inactive
same,Potency,[30],inactive
CN1CCN=C(c2ccccc2)c2cc(Cl)ccc21,outcome,[1],inactive
same,Potency,[2],inactive
same,Potency,[3],inactive
same,outcome,[4],inactive
same,Potency,[5],inactive
same,outcome,[6],inactive
same,outcome,[7],inactive
same,outcome,[8],inactive
same,outcome,[9],inactive
same,outcome,[10],inactive
same,outcome,[11],inactive
same,outcome,[12],inactive
same,outcome,[13],inactive
same,outcome,[14],inactive
same,outcome,[15],inactive
same,outcome,[16],inactive
same,Potency,[18],inactive
same,Potency,[20],inactive
same,outcome,[21],inactive
same,Potency,[22],inactive
same,Potency,[31],inactive
same,outcome,[23],inactive
same,Potency,[32],inactive
same,Potency,Aromatase (Homo sapiens),inactive
same,outcome,[28],inactive
same,Potency,[30],inactive
same,outcome,[33],inactive
